Rows were chosen to be rich in hits. Some 2.6% of all compounds tested hit in one or more screens of this group.
PAFAH2 FP inh – PAFAH2 (human) inhibition; Q99487; recombinant PAFAH2, FP-rhodamine activity probe, fluorescence polarization; inhibition, % at 3.39 µM; 340,000 tested, 0.99% active; AID 492956;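 active = inhibition above the mean over all tested compounds plus 3 SD, cut at about 30% in these data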;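 also: inhibitors block probe labeling of enzyme so polarization drops; 0% = enzyme with DMSO and 100% = wells lacking PAFAH2 protein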
PKA-R1A act – PKA-R1A complex activation; P00514+P68181; 340,000 tested, 0.083% active; AID 504707; PKA-R1A dissociation, Cy5-IP20 fluorescence polarization; scaled: DMSO 0%, 113 µM cGMP 100%; activation, % at 11.4 µM;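 active = percent activation above the mean of all tested compounds plus 3 SD, cut at about 19% in these data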;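 also: higher means more PKAc released from R1A so a rise in polarization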
PKA-R2B activ – activators of human PKA-R2B complex. P22694+P31323. PKA-R2B holoenzyme dissociation, Cy5-IP20 fluorescence polarization; R2B truncated from residue 108, S112A mutant; 0% DMSO only, 100% 113 µM cGMP. activation, % at 11.4 µM. 340,000 tested, 0.079% active;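 active = activation above a cutoff set at the mean over all compounds plus 3 SD, cut at about 18% in these data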;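 also: higher means more holoenzyme dissociation and a rise in polarization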
Target sequence (P31323 whole entry, looked up, other chains not shown, the tested form may be a part): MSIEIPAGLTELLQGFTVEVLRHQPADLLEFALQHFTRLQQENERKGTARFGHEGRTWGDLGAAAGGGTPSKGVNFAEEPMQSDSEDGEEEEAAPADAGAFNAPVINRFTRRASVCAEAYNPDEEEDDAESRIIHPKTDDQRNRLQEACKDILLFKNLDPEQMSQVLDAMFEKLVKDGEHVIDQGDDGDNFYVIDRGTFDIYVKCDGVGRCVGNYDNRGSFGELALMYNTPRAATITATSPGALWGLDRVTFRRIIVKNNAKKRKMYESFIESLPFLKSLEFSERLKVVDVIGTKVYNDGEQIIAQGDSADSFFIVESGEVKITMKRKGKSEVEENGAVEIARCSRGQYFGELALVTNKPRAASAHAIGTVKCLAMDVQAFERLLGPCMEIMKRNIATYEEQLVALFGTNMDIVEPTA
PAFAH1B3 inh – inhibitors of human PAFAH1B3; Q15102; recombinant PAFAH1B3, FP-rhodamine probe, fluorescence polarization; inhibition, % at 3.39 µM; 340,000 tested, 0.28% active; AID 492972;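 active = inhibition above the screen-wide average of all tested compounds plus 3 SD, cut at about 25% in these data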;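 also: 0% = enzyme with DMSO only and 100% = wells lacking PAFAH1B3 protein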
Target sequence (Q15102 whole entry, looked up): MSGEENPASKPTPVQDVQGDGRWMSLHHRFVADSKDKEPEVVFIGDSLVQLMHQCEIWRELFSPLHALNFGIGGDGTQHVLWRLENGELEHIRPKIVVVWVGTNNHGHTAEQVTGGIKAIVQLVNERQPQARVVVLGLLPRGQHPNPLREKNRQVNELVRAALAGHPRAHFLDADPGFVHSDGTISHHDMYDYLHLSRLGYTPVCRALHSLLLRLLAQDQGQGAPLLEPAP
PAFAH1B2 FP inh – inhibitors of human PAFAH1B2; inhibition, % at 3.39 µM; P68402; recombinant PAFAH1B2, FP-rhodamine activity probe, fluorescence polarization; 340,000 tested, 1.2% active; AID 492953;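 active = inhibition above the mean of all tested compounds plus 3 SD, cut at about 24% in these data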;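 also: 0% = enzyme with DMSO and 100% = wells lacking PAFAH1B2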
pPAFAH FP inh – inhibitors of human plasma PAF acetylhydrolase (pPAFAH). Q13093. recombinant pPAFAH, FP-rhodamine probe fluorescence polarization. inhibition, % at 3.39 µM. 330,000 tested, 1.5% active. AID 463082;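 active = inhibition above the mean inhibition across the screen plus 3 SD, cut at about 25% in these data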;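 also: inhibitors block binding of the rhodamine activity-based probe so polarization drops; 0% = enzyme with DMSO and 100% = wells lacking pPAFAH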
PAFAH2 FP conf – confirmation of human PAFAH2 inhibitors; AID 493030; recombinant PAFAH2, FP-rhodamine activity probe, fluorescence polarization; shares compounds with PAFAH2 FP inh; inhibition, % at 3.39 µM; 2,300 tested, 65% active;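 active = mean inhibition over three repeats above a set limit taken from the earlier primary screen, cut at about 30% in these data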;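 also: inhibitor blocks binding of rhodamine activity probe so polarization falls; 0% = enzyme with DMSO and 100% = wells lacking PAFAH2 protein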
The depositor's hits bear a star; x = no result given.

SMILES	PAFAH2 FP inh	PKA-R1A act	PKA-R2B activ	PAFAH1B3 inh	PAFAH1B2 FP inh	pPAFAH FP inh	PAFAH2 FP conf
Cc1ccc(CNc2nc(C)c(C(=O)N(C)C)s2)cc1	-5.5	-4.1	-6.5	2.9	16.4	3.4	x
CC(C)c1ccc(O)c(NC(=S)NC(=O)c2ccc3c(c2)OCO3)c1	30.3*	-7.5	-10.2	0.4	6.1	7.2	21.3
CCC(=O)Nc1ccc(C(=O)OCC(=O)c2cccs2)cc1	33.8*	-1.2	5.4	0.1	1.0	-4.2	32.1*
O=C(NCC1CCCO1)C(c1ccncc1)N(Cc1cccs1)C(=O)Cn1nnc(-c2ccc(F)cc2)n1 (configuration not stated)	5.4	5.2	-6.3	4.6	4.6	0.5	x
COc1ccc(C(=O)OCC(=O)NC(C)CCc2ccccc2)c(OC)c1 (configuration not stated)	48.5*	-12.0	-7.0	12.3	11.8	2.3	22.1
COC(=O)C1N[C@@H]([C@@H](NC(=O)COc2ccccc2)C(=O)NCc2ccc(OC)cc2)SC1(C)C (some centres not stated)	0.4	7.7	-2.6	6.2	-2.9	2.3	x
CC(C)(C)c1ccc(NC(=O)COC(=O)c2ccc(CN3CCCC3=O)cc2)cc1	60.8*	-1.3	3.8	6.3	-0.4	13.4	50.5*
Cc1cc(C(=O)OCC(=O)Nc2cccc([N+](=O)[O-])c2)c(C)o1	74.8*	6.0	13.4	1.5	5.3	3.9	78.1*
c1ccc2n[nH]nc2c1	6.8	6.1	2.1	2.7	3.9	x	x
O=C(OCC(=O)C12CC3CC(CC(C3)C1)C2)c1ccc(CO)cc1	80.2*	-7.0	1.1	5.1	18.5	-0.3	83.0*
CCC(CC)C(=O)OCC(=O)Nc1cccc([N+](=O)[O-])c1	36.1*	1.5	-2.0	4.8	-1.0	2.5	27.0
CCc1ccc(OCC(=O)NNCC(=O)Nc2ccc(OC)cc2)cc1	2.8	3.0	-11.1	4.0	11.6	x	x
CCc1ccc(NS(=O)(=O)c2ccc(OC)c3ncccc23)cc1	14.5	-3.2	7.8	2.5	5.2	23.3	x
COc1ccccc1NC(=O)c1ccccc1NS(=O)(=O)c1cccs1	43.6*	-4.9	-7.8	6.7	3.3	8.2	40.1*
NC(=O)c1ccc(NC(=O)CCC(=O)c2cccs2)cc1	5.5	-4.2	-2.6	4.2	-3.3	15.6	x
CC/C(=N/OC(=O)c1cccc(C)c1)C(=O)c1cccs1	37.2*	-7.2	1.2	1.5	2.5	5.3	26.6
CCN1C(=O)[C@H]2[C@@H](c3ccc(C)cc3)N[C@]3(CCCN(Cc4ccc(Cl)cc4)C3=O)[C@H]2C1=O	x	-20.8	-7.8	x	x	x	x
Cc1ccccc1-c1nnc(SCC(=O)N(C)c2c(N)n(Cc3ccccc3)c(=O)[nH]c2=O)n1C	-0.7	-1.5	5.8	9.4	5.2	5.0	x
COc1cccc(NC(=O)COC(=O)c2ccc3c(c2)OCO3)c1	83.4*	-9.9	-8.9	-1.4	2.4	x	73.0*
COc1ccc(/C=C/C(=O)OCC(=O)NCc2ccccc2)cc1OC	49.6*	-5.2	-7.7	7.0	4.5	3.1	47.4*
O=C(COC(=O)/C=C/c1ccccc1)NC1CCCC1	84.4*	3.4	-6.9	7.1	6.1	9.4	74.2*
O=C1CCCC/C=C\C[C@H](CC(=O)N(CCO)Cc2ccccc2)C(=O)N[C@@H](Cc2ccccc2)CO1	44.6*	-3.2	-2.7	9.2	16.9	0.1	28.0
CCCCn1c(N)c(N(CC(C)C)C(=O)c2ccc(S(=O)(=O)N3CCCCCC3)cc2)c(=O)[nH]c1=O	-0.4	-5.3	7.9	5.6	6.9	1.7	x
CCOc1cc(/C=C(/C#N)c2nc3ccccc3[nH]2)ccc1OCc1ccc(C(=O)O)o1	-0.8	-7.9	-6.4	10.9	8.4	4.6	x
NS(=O)(=O)c1ccc(CCNC(=O)c2ccc(C(=O)c3ccccc3)cc2)cc1	-7.0	1.4	3.3	3.8	4.5	-3.3	x
SMILES	PAFAH2 FP inh	PKA-R1A act	PKA-R2B activ	PAFAH1B3 inh	PAFAH1B2 FP inh	pPAFAH FP inh	PAFAH2 FP conf
CNS(=O)(=O)c1cccc(C(=O)OCC(=O)NC2CCCC2)c1	46.3*	-1.4	0.5	8.1	-2.6	5.6	27.6
CCOc1ccc(C(C)(C)C)cc1S(=O)(=O)Nc1ccncc1	-5.5	-14.5	-5.4	4.2	4.7	5.4	x
O=[N+]([O-])c1cc(Cl)ccc1N1CCCC1	-2.0	-7.2	0.5	5.7	6.2	0.9	x
O=C(COC(=O)c1ccc2c(c1)OCO2)Nc1ncc(Cl)cc1Cl	40.1*	-5.8	-9.9	2.4	3.8	10.4	37.5*
O=C1N(c2ccc3c(c2)OCCO3)C(c2ccccc2)C1(F)F (configuration not stated)	100.9*	-14.9	-14.6	1.7	0.5	2.2	-2.5
O=C(COC(=O)c1ccccc1)NC1CCCC1	73.3*	-4.8	10.1	5.9	8.1	6.9	57.7*
CC(NC(=O)COC(=O)/C(=C/c1cccs1)c1cccs1)c1ccccc1 (configuration not stated)	13.2	-4.8	-12.6	4.1	-1.1	11.6	x
O=C(Cc1ccc(Cl)cc1)Nc1ccc(N2CCCC2)cc1	-1.5	12.6	-0.8	-2.2	8.1	0.5	x
Cc1ccc(NC(=O)COC(=O)c2ccc(CN3CCCC3=O)cc2)c(Cl)c1	69.1*	-4.7	-1.4	-0.1	2.6	10.4	71.2*
CN(C)c1ccc(NC(=O)COC(=O)c2ccc3c(c2)OCO3)cc1	31.9*	-0.9	6.7	-1.3	-2.1	10.6	26.6
O=c1cc(-c2ccco2)nc(SCc2cccc(Cl)c2)[nH]1	32.1*	11.8	4.7	1.9	-3.5	4.6	17.4
CC1=CC(=O)Nc2cncnc2N1	-0.2	0.2	-7.0	-0.2	4.8	x	x
Cc1ccc(C(=O)OCC(=O)NCC(F)(F)F)cc1C	53.4*	5.7	-2.7	-4.2	6.6	6.0	49.5*
O=[N+]([O-])c1ccccc1Oc1cnc2ccccc2n1	2.1	-3.8	3.2	-1.4	2.7	5.2	x
O=C(COC(=O)/C=C/c1cccc(Br)c1)NC1CCCC1	65.6*	-4.4	-5.3	13.1	-2.3	12.8	59.1*
Cc1oc2c(cc(NS(=O)(=O)c3ccc(Cl)cc3)c3ccccc32)c1C(=O)O	10.7	-12.5	-5.0	8.7	10.9	x	x
CCc1sc(C(=O)Nc2ncccc2O)cc1C	30.4*	7.7	-10.0	4.3	1.9	x	26.6
COc1cccc(C(=O)NCC(=O)N/N=C/c2ccc3c(c2)OCO3)c1	3.8	16.0	6.8	5.4	4.2	-4.5	x
COc1ccc(CN2CCN(C(=O)c3ccc(CNS(=O)(=O)c4ccc(C)cc4)cc3)CC2)c(OC)c1OC	6.7	-5.3	-1.6	7.5	-1.3	1.7	x
CC(=O)c1cccc(NC(=O)COC(=O)CC2CC3CCC2C3)c1 (configuration not stated)	74.8*	3.9	-4.3	-1.6	16.2	19.7	62.6*
